The entries come from a sample that favours the strongest signals as a whole.
Columns and labels:
Assay in all cases: glycan array binding signal (z-score within array); higher = stronger binding
Settings in all cases: glycan notation: IUPAC condensed, linker removed
GalNAc(b1-3)Gal = target: GalNAc(b1-3)Gal
Method in brief: (§1)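 The binding signal is a Z-score computed within each array and averaged over linkers. Arrays of the same protein sequence at different concentrations or buffers were also averaged together. Data originate from 3228 arrays in the Consortium for Functional Glycomics database, kept only where the protein sequence was available.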

[1] = target: GalNAc(b1-3)Gal(a1-4)Gal(b1-4)GlcNAc(b1-3)Gal(b1-4)Glc
Method in brief: as §1

[2] = target: GalNAc(b1-4)GlcNAc(b1-2)Man(a1-3)[GalNAc(b1-4)GlcNAc(b1-2)Man(a1-6)]Man(b1-4)GlcNAc(b1-4)GlcNAc
Method in brief: as §1

GalNAc(b1-6)GalNAc = target: GalNAc(b1-6)GalNAc
Method in brief: as §1

GalNAc3S(b1-4)GlcNAc3S = target: GalNAc3S(b1-4)GlcNAc3S
Method in brief: as §1

[3] = target: GlcNAc(a1-4)Gal(b1-4)GlcNAc(b1-3)Gal(b1-4)[Fuc(a1-3)]GlcNAc(b1-3)Gal(b1-4)[Fuc(a1-3)]GlcNAc
Method in brief: as §1

[4] = target: GlcNAc(b1-2)[GlcNAc(b1-4)]Man(a1-3)[GlcNAc(b1-4)][GlcNAc(b1-2)[GlcNAc(b1-6)]Man(a1-6)]Man(b1-4)GlcNAc(b1-4)[Fuc(a1-6)]GlcNAc
Method in brief: as §1

[5] = target: GlcNAc(b1-3)Gal(b1-4)GlcNAc(b1-3)Gal(b1-4)GlcNAc(b1-2)Man(a1-3)[GlcNAc(b1-3)Gal(b1-4)GlcNAc(b1-3)Gal(b1-4)GlcNAc(b1-2)Man(a1-6)]Man(b1-4)GlcNAc(b1-4)GlcNAc
Method in brief: as §1

[6] = target: GlcNAc(b1-3)Gal(b1-4)GlcNAc(b1-3)[GlcNAc(b1-3)Gal(b1-4)GlcNAc(b1-3)]GalNAc
Method in brief: as §1

[7] = target: Man(a1-2)Man(a1-3)[Man(a1-6)]Man(a1-6)[Man(a1-2)Man(a1-3)]Man(b1-4)GlcNAc(b1-4)GlcNAc
Method in brief: as §1

Man(b1-4)GlcNAc = target: Man(b1-4)GlcNAc
Method in brief: as §1

Neu5Ac(a2-3)Gal = target: Neu5Ac(a2-3)Gal
Method in brief: as §1

[8] = target: Neu5Ac(a2-3)Gal(b1-3)GalNAc(b1-4)Gal(b1-4)Glc
Method in brief: as §1

[9] = target: Neu5Ac(a2-3)Gal(b1-4)GlcNAc(b1-2)Man(a1-3)[Neu5Ac(a2-3)Gal(b1-4)GlcNAc(b1-2)Man(a1-6)]Man(b1-4)GlcNAc(b1-4)[Fuc(a1-6)]GlcNAc
Method in brief: as §1

[10] = target: Neu5Ac(a2-6)Gal(b1-3)GlcNAc(b1-3)[Gal(b1-4)GlcNAc(b1-6)]Gal(b1-4)Glc
Method in brief: as §1

[11] = target: Neu5Ac(a2-6)Gal(b1-4)GlcNAc(b1-2)Man(a1-3)[Gal(b1-4)GlcNAc(b1-2)Man(a1-6)]Man(b1-4)GlcNAc(b1-4)GlcNAc
Method in brief: as §1

[12] = target: Neu5Ac(a2-6)Gal(b1-4)GlcNAc6S
Method in brief: as §1

[13] = target: Neu5Gc(a2-3)Gal(b1-4)[Fuc(a1-3)]GlcNAc
Method in brief: as §1

B1: B1567 (Bifidobacterium sp) (protein)
chain: MKFTTAKKAVALTGAVAMLVSVAACGSDSGKSSQPAQDSDVKEITVWAWEPSLTQVAKDFEKETGIKVDLKNVGTNTKEYTQLDNAIEAGSGAPDVAQVEYYAVPQYAIKGNLLDITDKTSGYKDFYTPGPWASVQFAGKVYGLPMDSGPMAFFYNKEVFDKAGVDAEQIKTWDQYYDAAKKIHALGDNYYITSDTGDAGFFDSMTWLAGAKPFQTSSDGSEVTVNLTEDKGVKTFTDFWQKLLDEGLLDTKTAGWSEDWFKGMVDGTIASLFTGAWMPANLANSAADGAGKWRVTQMPTADGSTTNSENGGSSLAVLASTKKADAAYQFIEYANHGAGVATRVAGGAFPADKASLEKDSFKNATTVKNADGQDVDYFGGQKYNEVLAQAAENVSSGYQFLPFEVKARTIFGDYFGKSYTGDQKLSDGVAAWQKALQDYGKDQGFTVK
glycan array binding signal (z-score) (GalNAc(b1-3)Gal): -0.116 | glycan array binding signal (z-score) [1]: -0.139 | glycan array binding signal (z-score) [2]: 0.398 | glycan array binding signal (z-score) (GalNAc(b1-6)GalNAc): -0.095 | glycan array binding signal (z-score) (GalNAc3S(b1-4)GlcNAc3S): -0.058 | glycan array binding signal (z-score) [3]: 0.042 | glycan array binding signal (z-score) [4]: -0.12 | glycan array binding signal (z-score) [5]: 0.008 | glycan array binding signal (z-score) [6]: -0.052 | glycan array binding signal (z-score) [7]: 0.007 | glycan array binding signal (z-score) (Man(b1-4)GlcNAc): -0.154 | glycan array binding signal (z-score) (Neu5Ac(a2-3)Gal): -0.108 | glycan array binding signal (z-score) [8]: -0.112 | glycan array binding signal (z-score) [9]: -0.063 | glycan array binding signal (z-score) [10]: -0.118 | glycan array binding signal (z-score) [11]: -0.128 | glycan array binding signal (z-score) [12]: -0.094 | glycan array binding signal (z-score) [13]: -0.036

Source: the supplement of paper PMC8728848
